PubChem BioAssay (NCATS)
Unmarked numbers belong to inactive results. Inconclusive results are not listed. Entries that show only a call come without a potency. Activity calls are given as the source filed them. Unless noted, calls follow the shape of the dose curve; as a rule, active = well fitted inhibition curve with a large enough effect; inconclusive = small, poorly fitted or top-dose-only effect; inactive = no such curve, though single readings can be large or run the other way.

What was measured:
[1] = biological target: Cytochrome P450 1A2 (Homo sapiens) (UniProt P05177); assay: p450-cyp1a2 (AID 410; calls by dose curve; also: potency is read from the fitted curve at half-maximal effect)
Summary of the method: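 Luminescent readout of luciferin formed from Luciferin-ME by human CYP1A2; data normalized against complete inhibition by 57 uM furafylline. Enzyme 20nM, substrate 100uM at Km, 100mM KPO4 buffer, 60 min reaction at room temperature.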

[2] = biological target: Glucocorticoid receptor (Homo sapiens) (UniProt P04150); assay: GR-EFC Redistribution (AID 451; calls by dose curve; also: potency is read from the fitted curve at half-maximal effect); conditions: CHO-K1 GR-EFC translocation, beta-gal luminescence, 2 h
Summary of the method: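 Translocation of GR-ED fusion to nuclear EA restores b-gal, read by luminescence after 1 h room-temperature detection. Engineered CHO-K1 biosensor cells, 1,000/well, exposed 2 h at 37 C to titrations up to 46 uM final.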

[3] = biological target: Mitogen-activated protein kinase 10 (Mus musculus) (UniProt Q61831); assay: JNK3 AlphaScreen Assay (AID 530; active = well fitted curve in either direction with a large enough effect, not every such curve was filed as active;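 also: kinase came from lysate of stimulated human HepG2 cells; signal reports phosphorylation of biotinylated GST-cJun 1-79 at Ser73 with 10 µM ATP; series mostly up to about 57 µM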)
Summary of the method: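 Compound titrations were preincubated 15 minutes at room temperature with substrate, antibody and pre-activated JNK3-containing HepG2 lysate. Reactions were started with 10 uM ATP and stopped with EDTA-containing bead buffer for AlphaScreen detection.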

[4] = biological target: 3',5'-cyclic-AMP phosphodiesterase 4B (Homo sapiens) (UniProt Q07343); assay: qHTS Assay for Inhibitors of PDE-IV (AID 607; active = well fitted activation curve with a large enough effect in the main read-out, with a control signal flat, not every such curve was filed as active)
Summary of the method: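 Live HEK293 cells with a modified cyclic nucleotide-gated (CNG) channel report intracellular cAMP via membrane-potential dye fluorescence (ex 535/em 590 nm). Endogenous PDE-IV was targeted. Compounds were tested at up to 22.9 uM final; RO 20-1724 100 uM served as control.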

[5] = biological target: Cytochrome P450 2D6 (Homo sapiens) (UniProt P10635); assay: qHTS Assay for Inhibitors and Substrates of Cytochrome P450 2D6 (AID 891);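 also: luciferin methyl ether substrate demethylated by CYP2D6 with NADPH regeneration; nearly all actives have a fitted effect of over 60% in size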
Summary of the method: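 Human CYP2D6 (5 nM) with 30 uM Luciferin-ME EGE (at Km) in 100 mM KPO4, compound preincubated 10 min, then NADPH regeneration system for 60 min at room temperature. Luciferin read by luminescence; normalized to 1.43 uM quinidine.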

[6] = biological target: Cytochrome P450 2C19 (Homo sapiens) (UniProt P33261); assay: qHTS Assay for Inhibitors and Substrates of Cytochrome P450 2C19 (AID 899); also: nearly all actives have a fitted effect of over 60% in size
Summary of the method: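 Luminescence readout of luciferin formed from 10uM Luciferin-H EGE (KM level) by 5 nM CYP2C19 in 50mM KPO4. 60 min NADPH-driven reaction at 37C after 10 min compound preincubation; data scaled to 57uM ketoconazole inhibition.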

[7] = biological target: Cytochrome P450 2C9 (Homo sapiens) (UniProt P11712); assay: qHTS Assay for Inhibitors and Substrates of Cytochrome P450 2C9 (AID 883); also: nearly all actives have a fitted effect of over 60% in size
Summary of the method: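 Luminescent read-out of deoxyluciferin hydroxylation, normalized to 57uM sulphaphenazole (AC100). Reaction: 10nM enzyme, 100uM Luciferin-H (equal to KM), 25mM KPO4, 10 min compound preincubation, then 60 min with NADPH regeneration, both at 37C.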

Sequence of Cytochrome P450 1A2 (Homo sapiens) (P05177 whole entry, looked up): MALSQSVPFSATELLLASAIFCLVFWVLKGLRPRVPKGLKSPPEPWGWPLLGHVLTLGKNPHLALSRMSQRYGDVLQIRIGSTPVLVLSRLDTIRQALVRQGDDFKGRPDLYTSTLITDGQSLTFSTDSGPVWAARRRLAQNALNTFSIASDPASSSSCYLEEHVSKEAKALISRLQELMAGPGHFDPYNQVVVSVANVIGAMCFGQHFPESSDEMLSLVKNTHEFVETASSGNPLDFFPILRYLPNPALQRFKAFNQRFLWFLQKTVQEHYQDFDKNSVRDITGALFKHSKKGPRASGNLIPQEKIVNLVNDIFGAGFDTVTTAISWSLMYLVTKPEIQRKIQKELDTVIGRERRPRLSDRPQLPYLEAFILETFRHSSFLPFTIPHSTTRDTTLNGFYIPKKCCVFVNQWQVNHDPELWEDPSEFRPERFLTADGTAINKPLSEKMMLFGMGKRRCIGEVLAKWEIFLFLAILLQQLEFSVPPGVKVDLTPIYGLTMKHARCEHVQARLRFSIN
Sequence of Cytochrome P450 2C19 (Homo sapiens) (P33261 whole entry, looked up): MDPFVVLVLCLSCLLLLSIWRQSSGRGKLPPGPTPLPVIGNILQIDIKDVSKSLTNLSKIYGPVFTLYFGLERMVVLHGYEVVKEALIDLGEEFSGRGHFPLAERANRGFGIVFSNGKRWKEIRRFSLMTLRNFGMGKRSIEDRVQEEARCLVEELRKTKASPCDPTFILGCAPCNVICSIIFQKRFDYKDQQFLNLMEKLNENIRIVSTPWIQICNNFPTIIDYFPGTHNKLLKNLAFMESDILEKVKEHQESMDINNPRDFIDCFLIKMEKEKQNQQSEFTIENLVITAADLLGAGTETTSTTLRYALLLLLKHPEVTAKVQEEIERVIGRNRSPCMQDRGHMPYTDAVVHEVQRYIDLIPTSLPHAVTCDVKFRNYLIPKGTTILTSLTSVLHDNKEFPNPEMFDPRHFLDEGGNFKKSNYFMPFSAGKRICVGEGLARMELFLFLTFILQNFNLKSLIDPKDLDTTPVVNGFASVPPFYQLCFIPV
Sequence of 3',5'-cyclic-AMP phosphodiesterase 4B (Homo sapiens) (Q07343 whole entry, looked up): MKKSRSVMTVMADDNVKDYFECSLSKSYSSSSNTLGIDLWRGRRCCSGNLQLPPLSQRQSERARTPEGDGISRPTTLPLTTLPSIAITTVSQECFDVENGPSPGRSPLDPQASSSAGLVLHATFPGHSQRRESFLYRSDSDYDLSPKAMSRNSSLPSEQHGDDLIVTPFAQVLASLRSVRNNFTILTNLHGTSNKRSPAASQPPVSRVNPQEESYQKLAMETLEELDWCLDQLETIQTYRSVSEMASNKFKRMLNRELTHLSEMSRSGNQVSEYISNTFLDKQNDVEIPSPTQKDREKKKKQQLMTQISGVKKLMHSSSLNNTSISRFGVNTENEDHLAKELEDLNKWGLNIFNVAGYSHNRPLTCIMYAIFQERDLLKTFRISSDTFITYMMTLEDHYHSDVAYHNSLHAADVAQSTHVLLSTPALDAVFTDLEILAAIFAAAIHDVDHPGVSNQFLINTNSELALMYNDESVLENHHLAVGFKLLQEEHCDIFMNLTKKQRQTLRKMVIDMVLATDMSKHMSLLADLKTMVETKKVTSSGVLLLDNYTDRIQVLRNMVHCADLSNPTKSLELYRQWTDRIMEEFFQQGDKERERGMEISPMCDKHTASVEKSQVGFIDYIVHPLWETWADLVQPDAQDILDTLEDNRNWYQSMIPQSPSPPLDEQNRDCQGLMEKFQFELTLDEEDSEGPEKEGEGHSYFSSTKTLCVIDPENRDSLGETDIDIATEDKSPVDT
Sequence of Glucocorticoid receptor (Homo sapiens) (P04150 whole entry, looked up, the tested form may be a part): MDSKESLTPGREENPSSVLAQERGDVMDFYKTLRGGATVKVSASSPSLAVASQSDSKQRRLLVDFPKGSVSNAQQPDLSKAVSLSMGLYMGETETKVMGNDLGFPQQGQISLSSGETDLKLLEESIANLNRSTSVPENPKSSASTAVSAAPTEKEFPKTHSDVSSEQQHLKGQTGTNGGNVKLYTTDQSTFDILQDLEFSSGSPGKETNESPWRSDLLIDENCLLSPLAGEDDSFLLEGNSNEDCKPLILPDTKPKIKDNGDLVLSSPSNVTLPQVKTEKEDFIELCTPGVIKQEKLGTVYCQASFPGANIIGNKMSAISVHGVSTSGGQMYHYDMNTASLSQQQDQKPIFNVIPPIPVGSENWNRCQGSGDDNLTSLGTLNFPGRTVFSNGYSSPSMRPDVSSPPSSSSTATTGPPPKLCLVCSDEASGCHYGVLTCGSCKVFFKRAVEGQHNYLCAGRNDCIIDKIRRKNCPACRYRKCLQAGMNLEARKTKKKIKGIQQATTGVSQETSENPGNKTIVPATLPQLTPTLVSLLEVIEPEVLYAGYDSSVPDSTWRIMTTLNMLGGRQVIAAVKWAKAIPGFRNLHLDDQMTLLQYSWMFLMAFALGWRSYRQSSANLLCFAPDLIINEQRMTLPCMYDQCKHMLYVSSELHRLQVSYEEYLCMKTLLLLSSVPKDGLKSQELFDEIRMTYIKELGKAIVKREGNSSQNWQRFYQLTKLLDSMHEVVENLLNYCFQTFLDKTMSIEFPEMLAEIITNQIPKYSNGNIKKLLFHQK
Sequence of Cytochrome P450 2C9 (Homo sapiens) (P11712 whole entry, looked up): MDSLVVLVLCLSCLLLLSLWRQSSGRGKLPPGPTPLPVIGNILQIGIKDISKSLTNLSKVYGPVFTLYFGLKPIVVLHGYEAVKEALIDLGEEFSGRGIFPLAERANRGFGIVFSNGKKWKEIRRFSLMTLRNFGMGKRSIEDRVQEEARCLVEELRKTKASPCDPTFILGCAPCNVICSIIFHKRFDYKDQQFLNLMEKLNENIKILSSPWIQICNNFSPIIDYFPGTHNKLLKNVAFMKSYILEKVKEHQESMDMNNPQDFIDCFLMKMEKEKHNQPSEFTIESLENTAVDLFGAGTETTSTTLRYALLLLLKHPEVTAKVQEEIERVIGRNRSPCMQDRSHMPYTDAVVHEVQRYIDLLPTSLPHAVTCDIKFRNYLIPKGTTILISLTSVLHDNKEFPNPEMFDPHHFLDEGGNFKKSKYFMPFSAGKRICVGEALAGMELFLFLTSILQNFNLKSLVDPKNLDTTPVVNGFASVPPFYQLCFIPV
Sequence of Cytochrome P450 2D6 (Homo sapiens) (P10635 whole entry, looked up): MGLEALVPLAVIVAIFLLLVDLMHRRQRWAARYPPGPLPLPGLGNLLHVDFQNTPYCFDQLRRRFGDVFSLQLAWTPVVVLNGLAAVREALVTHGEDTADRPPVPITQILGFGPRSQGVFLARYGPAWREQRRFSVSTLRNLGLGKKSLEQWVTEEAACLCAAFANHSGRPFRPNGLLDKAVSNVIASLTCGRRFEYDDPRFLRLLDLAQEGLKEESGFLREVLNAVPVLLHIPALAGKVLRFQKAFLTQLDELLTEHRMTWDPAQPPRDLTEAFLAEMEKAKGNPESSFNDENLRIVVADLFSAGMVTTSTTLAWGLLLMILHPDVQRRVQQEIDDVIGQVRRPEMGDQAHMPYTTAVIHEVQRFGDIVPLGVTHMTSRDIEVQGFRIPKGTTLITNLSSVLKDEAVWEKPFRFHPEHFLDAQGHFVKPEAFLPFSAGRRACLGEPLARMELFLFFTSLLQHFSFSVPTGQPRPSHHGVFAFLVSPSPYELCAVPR

Structure (SMILES) | Potency [1] | Potency [2] [µM] | Potency [3] | Potency [4] | Potency [5] | Potency [6] | Potency [7]
CC(C)C[C@@H](CC(=O)N[C@@H](CCCN)CC(=O)N[C@@H]1CCNC[C@H]1C(=O)N[C@H](CC(=O)N[C@@H](CCC(=O)O)CC(=O)O)Cc1c[nH]c2ccccc12)NC(=O)[C@@H]1CCCC[C@H]1N | inactive | > 46 | inactive | inactive | inactive | inactive | –
NCCC[C@@H](CC(=O)N[C@@H]1CCCC[C@H]1C(=O)N[C@H](CC(=O)N[C@@H](CCC(=O)O)CC(=O)O)Cc1c[nH]c2ccccc12)NC(=O)C[C@H](Cc1ccccc1)NC(=O)[C@@H]1CNCC[C@H]1N | 15.8 µM (active) | > 46 | inactive | inactive | inactive | inactive | inactive
CC(C)C[C@@H](CC(=O)N[C@@H](CCC(=O)O)CC(=O)O)NC(=O)[C@@H]1CNCC[C@H]1NC(=O)C[C@@H](NC(=O)C[C@H](CO)NC(=O)[C@@H]1CCCC[C@H]1N)C(C)C | inactive | > 46 | inactive | inactive | inactive | inactive | inactive
CC(=O)O[C@@H]1CC[C@]2(C)[C@H]3CC[C@]4(C)[C@H](C[C@H]5CCCC[C@@]54C(C)=O)[C@@H]3CC(=O)[C@@]2(O)C1 | 20 µM (active) | > 46 | inactive | inactive | inactive | – | –
CC(C)C[C@@H](CC(=O)N[C@H](CC(=O)N[C@@H]1CCNC[C@H]1C(=O)N[C@H](CC(=O)N[C@@H](CCC(=O)O)CC(=O)O)Cc1ccccc1)C(C)C)NC(=O)[C@@H]1CNCC[C@H]1N | 31.6 µM (active) | > 46 | inactive | inactive | inactive | inactive | –
CC(C)C[C@@H](CC(=O)N[C@@H](CCC(=O)O)CC(=O)O)NC(=O)[C@@H]1CNCC[C@H]1NC(=O)C[C@@H](NC(=O)C[C@H](Cc1ccccc1)NC(=O)[C@@H]1CNCC[C@H]1N)C(C)C | 31.6 µM (active) | > 46 | inactive | – | inactive | inactive | inactive
CC(C)C[C@@H](CC(=O)N[C@@H](CCC(=O)O)CC(=O)O)NC(=O)[C@@H]1CNCC[C@H]1NC(=O)C[C@H](CCCN)NC(=O)C[C@H](Cc1ccccc1)NC(=O)[C@@H]1CNCC[C@H]1N | 31.6 µM (active) | > 46 | inactive | inactive | inactive | inactive | inactive
CC(C)C[C@@H](CC(=O)N[C@@H](CCC(=O)O)CC(=O)O)NC(=O)[C@@H]1CCCC[C@H]1NC(=O)C[C@@H](NC(=O)C[C@H](CO)NC(=O)[C@@H]1CNCC[C@H]1N)C(C)C | inactive | > 46 | inactive | inactive | inactive | inactive | –
CC(C)[C@@H](CC(=O)N[C@@H]1CCNC[C@H]1C(=O)N[C@H](CC(=O)N[C@@H](CCC(=O)O)CC(=O)O)Cc1ccccc1)NC(=O)C[C@H](Cc1ccccc1)NC(=O)[C@@H]1CNCC[C@H]1N | 15.8 µM (active) | > 46 | inactive | inactive | inactive | – | inactive
NCCC[C@@H](CC(=O)N[C@@H]1CCCC[C@H]1C(=O)N[C@H](CC(=O)N[C@@H](CCC(=O)O)CC(=O)O)Cc1ccccc1)NC(=O)C[C@H](CO)NC(=O)[C@@H]1CNCC[C@H]1N | inactive | > 46 | inactive | – | inactive | – | –
CC(C)[C@@H](CC(=O)N[C@@H]1CCNC[C@H]1C(=O)N[C@H](CC(=O)N[C@@H](CCC(=O)O)CC(=O)O)Cc1c[nH]c2ccccc12)NC(=O)C[C@H](Cc1c[nH]c2ccccc12)NC(=O)[C@@H]1CCCC[C@H]1N | inactive | > 46 | inactive | inactive | inactive | inactive | inactive
CC(C)C[C@@H](CC(=O)N[C@@H](CCCN)CC(=O)N[C@@H]1CCCC[C@H]1C(=O)N[C@H](CC(=O)N[C@@H](CCC(=O)O)CC(=O)O)Cc1c[nH]c2ccccc12)NC(=O)[C@@H]1CNCC[C@H]1N | inactive | > 46 | inactive | inactive | inactive | inactive | inactive
CC(C)C[C@@H](CC(=O)N[C@@H](CCC(=O)O)CC(=O)O)NC(=O)[C@@H]1CCCC[C@H]1NC(=O)C[C@@H](NC(=O)C[C@H](CO)NC(=O)[C@@H]1CCCC[C@H]1N)C(C)C | inactive | > 46 | inactive | inactive | inactive | inactive | –
NCCC[C@@H](CC(=O)N[C@@H]1CCCC[C@H]1C(=O)N[C@H](CC(=O)N[C@@H](CCC(=O)O)CC(=O)O)Cc1c[nH]c2ccccc12)NC(=O)C[C@H](CO)NC(=O)[C@@H]1CCCC[C@H]1N | inactive | > 46 | inactive | inactive | inactive | inactive | –
